Data as given in PubChem BioAssay (NCI).
This is part of a sample that, as a whole, favours compounds with a hit. Of some 79,000 tested, about 15% had one in any assay. The source made the active and inactive calls. Rule as the data show it: active = growth inhibition above about 70%; inactive = the rest.

Experiment: NCI Yeast Anticancer Drug Screen. Data for the mec2-1 strain (AID 157)
Conditions: S. cerevisiae mec2-1 strain, at 50.0 µM (retest, dose inferred, filed as 5.0), active compounds read high
Outline: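 Vehicle-treated cultures served as reference for growth inhibition of compound-exposed mec2-1 yeast.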

Row | Compound | growth inhibition
1 | CC1=CC2OC3CC4OC(=O)/C=C/C=C/C(C(C)O)OCC(=O)C(C)CC(=O)OCC2(CC1)C4(C)C31CO1 (stereo not drawn) | 99% (active)
2 | Cc1cc(=O)oc2c3c(ccc12)OC(c1ccc(Br)cc1)CC3=O (stereo not drawn) | 12% (inactive)
3 | OCC(O)C(O)C(O)/C=N\Nc1ccccc1 (stereo not drawn) | -6% (inactive)
4 | CN(C)Cc1ccc2[nH]c3c(c2c1)CCCC3 | 72% (active)
5 | CC(C)CCCC(C)C1CCC2C3CC=C4OC(=O)CCC4(C)C3CCC12C (stereo not drawn) | 85% (active)
6 | CC(C(=O)c1ccc2cc(Br)c3ccccc3c2c1)N(C)C (stereo not drawn) | 99% (active)
7 | O=[N+]([O-])c1ccccc1SCc1ccccc1 | 35% (inactive)
8 | C(=P(c1ccccc1)(c1ccccc1)c1ccccc1)[P+](c1ccccc1)(c1ccccc1)c1ccccc1 | 100% (active)
9 | CCOC(=O)N1CCN(C(=S)N/N=C(\C)c2ncccn2)CC1 | 99% (active)
10 | CCC1(C)C(C#N)(C#N)C1(C#N)C#N | 95% (active)
11 | Cc1ccccc1C(O)(c1ccccc1C)C1(O)CCN(C)CC1 | 0% (inactive)
12 | Oc1c(C(Nc2ccccn2)c2ccccc2)ccc2cccnc12 (stereo not drawn) | 97% (active)
13 | Cc1ccc(C(CN(C)C)C(=O)c2ccccc2)cc1C (stereo not drawn) | 97% (active)
14 | COC(=O)/C=C(\NC1CC(OC2C[C@](O)(C(C)=O)Cc3c(O)c4c(c(O)c32)C(=O)c2c(OC)cccc2C4=O)OC(C)C1O)C(=O)OC (stereo partly drawn) | 98% (active)
15 | CC1(C)C/C(=N/NC(N)=S)C(=NO)/C(=N\NC(N)=S)C1 | 40% (inactive)
16 | Cc1cc2c(c(C(N)=O)c1C)-c1cccc(F)c1C2=O | 20% (inactive)
17 | CN(C)c1ccc(/C=C(\C#N)c2cccc(Cl)c2)cc1 | 1% (inactive)
18 | Cc1ccc(S(=O)(=O)NNc2nc(N(C)C)nc(N(C)C)n2)cc1 | 14% (inactive)
19 | CC(NNC(=S)NCc1ccccc1)c1cc2ccccc2cn1 (stereo not drawn) | 93% (active)
20 | COc1ccc(Cc2c(-c3ccc(C)cc3)n[nH]c(=O)c2C2C(=O)N(c3ccccc3)N=C2c2ccccc2)cc1 (stereo not drawn) | 96% (active)

Row | Compound | growth inhibition
21 | CC1(c2ccccc2)OC(=O)C=CC1=O (stereo not drawn) | 98% (active)
22 | CC1CCC(C)(C)c2cc([N+](=O)[O-])cc([N+](=O)[O-])c21 (stereo not drawn) | 99% (active)
23 | CC1(C)CC(=O)C(/C=N/c2nc(-c3cccc([N+](=O)[O-])c3)cs2)=C(O)C1 | 99% (active)
24 | O=[N+]([O-])C(=C1Nc2ccccc2N1)C(Cl)=C(Cl)Cl | 15% (inactive)
25 | COc1ccc2c(c1)C1(C)CCCC(C)(C(=O)O)C1C(Br)C2=O (stereo not drawn) | 98% (active)
26 | COc1cc(NCC(C)(O)CN2CCC(C)CC2C)c2ncccc2c1 (stereo not drawn) | 47% (inactive)
27 | ClC/C=C/c1ccccc1 | 11% (inactive)
28 | O=C(c1ccc(O)c(Br)c1)c1cc(Br)ccc1O | 98% (active)
29 | COc1ccc(OP2(Oc3ccc(OC)cc3)=NP(Oc3ccc(OC)cc3)(Oc3ccc(OC)cc3)=NP(Oc3ccc(OC)cc3)(Oc3ccc(OC)cc3)=NP(Oc3ccc(OC)cc3)(Oc3ccc(OC)cc3)=N2)cc1 | -9% (inactive)
30 | COc1ccccc1NC(=O)CSC(N)=O | 42% (inactive)
31 | Cc1ccc(N=C(N)Nc2ccc(C)cn2)nc1 | 68% (inactive)
32 | FC(F)(F)c1nc(Cl)nc2nc[nH]c12 | -2% (inactive)
33 | O=[N+]([O-])c1ccccc1CC(c1c[nH]c2ccccc12)c1c[nH]c2ccccc12 | 74% (active)
34 | O=C(O)C1CCCCC1.[Ag] | 99% (active)
35 | CC(C)c1ccc(O)c(O)c(=O)c1 | 63% (inactive)
36 | CC(C)(C)c1ccc(Sc2ncnc3ccccc23)cc1 | 90% (active)
37 | CC(C)NC(=O)CN1C(=O)NC(C)(c2ccccc2)C1=O (stereo not drawn) | 8% (inactive)
38 | COc1cccc(N2CCN(CC(O)COc3cc4c(c5c3CCCC5)CCCC4)CC2)c1 (stereo not drawn) | 98% (active)
39 | CC(CCN)(CCN)[N+](=O)[O-] | -27% (inactive)

Same assay, conditions: S. cerevisiae mec2-1 strain, at 50.0 µM, active compounds read high

Row | Compound | growth inhibition
40 | CC1=CC2OC3CC4OC(=O)/C=C/C=C/C(C(C)O)OCC(=O)C(C)CC(=O)OCC2(CC1)C4(C)C31CO1 (stereo not drawn) | 94% (active)
41 | Cc1cc(=O)oc2c3c(ccc12)OC(c1ccc(Br)cc1)CC3=O (stereo not drawn) | -7.8% (inactive)
42 | OCC(O)C(O)C(O)/C=N\Nc1ccccc1 (stereo not drawn) | 44.4% (inactive)
43 | CN(C)Cc1ccc2[nH]c3c(c2c1)CCCC3 | 36.6% (inactive)
44 | CC(C)CCCC(C)C1CCC2C3CC=C4OC(=O)CCC4(C)C3CCC12C (stereo not drawn) | 91.8% (active)
45 | CC(C(=O)c1ccc2cc(Br)c3ccccc3c2c1)N(C)C (stereo not drawn) | 98.5% (active)
46 | O=[N+]([O-])c1ccccc1SCc1ccccc1 | 15.8% (inactive)
47 | C(=P(c1ccccc1)(c1ccccc1)c1ccccc1)[P+](c1ccccc1)(c1ccccc1)c1ccccc1 | 99.3% (active)
48 | CCOC(=O)N1CCN(C(=S)N/N=C(\C)c2ncccn2)CC1 | 99.7% (active)
49 | CCC1(C)C(C#N)(C#N)C1(C#N)C#N | 92.6% (active)
50 | Cc1ccccc1C(O)(c1ccccc1C)C1(O)CCN(C)CC1 | 96.7% (active)
51 | Oc1c(C(Nc2ccccn2)c2ccccc2)ccc2cccnc12 (stereo not drawn) | 94.3% (active)
52 | Cc1ccc(C(CN(C)C)C(=O)c2ccccc2)cc1C (stereo not drawn) | 3.35% (inactive)
53 | COC(=O)/C=C(\NC1CC(OC2C[C@](O)(C(C)=O)Cc3c(O)c4c(c(O)c32)C(=O)c2c(OC)cccc2C4=O)OC(C)C1O)C(=O)OC (stereo partly drawn) | 97.7% (active)
54 | CC1(C)C/C(=N/NC(N)=S)C(=NO)/C(=N\NC(N)=S)C1 | 62% (inactive)
55 | Cc1cc2c(c(C(N)=O)c1C)-c1cccc(F)c1C2=O | 7.15% (inactive)
56 | CN(C)c1ccc(/C=C(\C#N)c2cccc(Cl)c2)cc1 | 18% (inactive)
57 | Cc1ccc(S(=O)(=O)NNc2nc(N(C)C)nc(N(C)C)n2)cc1 | 5.4% (inactive)
58 | CC(NNC(=S)NCc1ccccc1)c1cc2ccccc2cn1 (stereo not drawn) | 80.8% (active)
59 | COc1ccc(Cc2c(-c3ccc(C)cc3)n[nH]c(=O)c2C2C(=O)N(c3ccccc3)N=C2c2ccccc2)cc1 (stereo not drawn) | 95.3% (active)

Row | Compound | growth inhibition
60 | CC1(c2ccccc2)OC(=O)C=CC1=O (stereo not drawn) | 99.7% (active)
61 | CC1CCC(C)(C)c2cc([N+](=O)[O-])cc([N+](=O)[O-])c21 (stereo not drawn) | -0.75% (inactive)
62 | CC1(C)CC(=O)C(/C=N/c2nc(-c3cccc([N+](=O)[O-])c3)cs2)=C(O)C1 | 99% (active)
63 | O=[N+]([O-])C(=C1Nc2ccccc2N1)C(Cl)=C(Cl)Cl | 3.3% (inactive)
64 | COc1ccc2c(c1)C1(C)CCCC(C)(C(=O)O)C1C(Br)C2=O (stereo not drawn) | 46.6% (inactive)
65 | COc1cc(NCC(C)(O)CN2CCC(C)CC2C)c2ncccc2c1 (stereo not drawn) | 50.1% (inactive)
66 | ClC/C=C/c1ccccc1 | 16.9% (inactive)
67 | O=C(c1ccc(O)c(Br)c1)c1cc(Br)ccc1O | 96.9% (active)
68 | COc1ccc(OP2(Oc3ccc(OC)cc3)=NP(Oc3ccc(OC)cc3)(Oc3ccc(OC)cc3)=NP(Oc3ccc(OC)cc3)(Oc3ccc(OC)cc3)=NP(Oc3ccc(OC)cc3)(Oc3ccc(OC)cc3)=N2)cc1 | 65.8% (inactive)
69 | COc1ccccc1NC(=O)CSC(N)=O | 61.8% (inactive)
70 | Cc1ccc(N=C(N)Nc2ccc(C)cn2)nc1 | 77.9% (active)
71 | FC(F)(F)c1nc(Cl)nc2nc[nH]c12 | 6.1% (inactive)
72 | O=[N+]([O-])c1ccccc1CC(c1c[nH]c2ccccc12)c1c[nH]c2ccccc12 | 80.7% (active)
73 | O=C(O)C1CCCCC1.[Ag] | 92% (active)
74 | CC(C)c1ccc(O)c(O)c(=O)c1 | 94.7% (active)
75 | CC(C)(C)c1ccc(Sc2ncnc3ccccc23)cc1 | 89.3% (active)
76 | CC(C)NC(=O)CN1C(=O)NC(C)(c2ccccc2)C1=O (stereo not drawn) | 67% (inactive)
77 | COc1cccc(N2CCN(CC(O)COc3cc4c(c5c3CCCC5)CCCC4)CC2)c1 (stereo not drawn) | 48.6% (inactive)
78 | CC(CCN)(CCN)[N+](=O)[O-] | 15.8% (inactive)
